The record followed here is PubChem BioAssay (NCI).

About 83,000 compounds went through this panel and 20% of them were active in at least one assay; those are over-represented in the sample as a whole.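 Assay: single dose, 48 h. Readout: percent growth (0 = no net growth; negative = cell death). Active: <10.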 A number with no mark means an inactive call. Active and inactive are the calls of the source.

The test system of this experiment is HL-60(TB) leukemia. Put plainly: NCI-60 one-dose screen, 48 h (100 = growth as untreated, 0 = no growth, -100 = all killed). The settings on record: 10 µM unless noted.
As to `CCN(CC)CCNc1ccc(N=Nc2cnc3ccccc3c2)c2ccccc12`, the growth was -72.2% (active).
In the case of `Clc1ccccc1-c1nc2ccccc2[nH]1`, the growth was 74.4%.
The result for `COc1ccc(/C=N/NC(N)=S)c(OC)n1` reads 93.4%; that for `CCOCCNc1ccc(S(=O)(=O)c2ccc(N)cc2)cc1N`, 107%.
The result for `O=C(Cn1cc(CO)nn1)Nc1nc2ccccc2s1` reads 97.1%.
The result for `CCN1C(=S)N(CC)C2Nn3c(s/c(=C4\C(=O)N(C)c5ccccc54)c3=O)=NC21` (configuration not stated) reads 6.45% (active); that for `CC1=C(C#N)C(=O)NC(C)C1` (configuration not stated), 91%; that for `N#Cc1c(N)n2c(nc1=Nc1ccc(Cl)cc1)sc1cc(Cl)ccc12`, 117%.
Regarding `Cn1cc(-c2nonc2-c2cn(C)c3ccc(Br)cc23)c2ccccc21`, the growth was -18.9% (active).
The result for `c1nc(N2CCOCC2)c2[nH]ccc2n1` reads 90.2%; that for `CCCCCCCCCCCCCCCCCCNC(=O)[C@H]1CSC(c2ccc(OC)c(F)c2)N1` (some centres not stated), -60.3% (active).
The result for `CC1CN(CCO)CC(C)O1` (configuration not stated) reads 102%.
As for `CN(C)CCCSc1ccccc1NC1=C(Cl)C(=O)C(Nc2ccccc2SCCCN(C)C)=C(Cl)C1=O`, the figure is -34.8% (active); as for `COc1ccc(N2CCN(Cc3cc(C(=O)/C=C/c4c[nH]c5ccccc45)ccc3O)CC2)cc1`, 99.9%; as for `Cc1cccc(C(=O)N(C(C)C)C(C)C)c1`, 99.1%.
On to `CCOC(=O)N1C=CC2C=CC1C1C=CC=CC2N1C(=O)OCC` (configuration not stated), for which the growth was 104%.
For `Cc1n[nH]c(=O)n(/N=C\c2c[nH]c3ccccc23)c1=O`, the growth was 89.1%.
